Measured values taken from the supplement of paper PMC12350171.
Structures can show the parent of a compound that is named as a salt.

Test system: Haemophilus parainfluenzae
Assay: growth AUC normalised to DMSO control (fraction of control); higher = less growth inhibition, active = hit call of the paper
Conditions: 20 µM;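 active = AUC significantly below DMSO controls by Student t-fit with adjusted P under 0.01; inactive = not significantly reduced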
Method in brief: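 Three biological replicates were carried out, with OD578 read hourly for 24 h. Before inoculation at a starting OD578 of 0.01, pathogens were passaged anaerobically twice; plates were pre-reduced mGAM containing 20 μM compound and 1% DMSO, sealed with breathable membranes, and the Haemophilus parainfluenzae medium carried added hemin and NAD. Area under each growth curve was calculated by the trapezoidal rule up to the exponential-to-stationary transition and normalised to DMSO controls on the same plate.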

SMILES	growth AUC normalised to DMSO control
CC[N+](CC)(CC)CCC(O)(c1ccccc1)C1CCCCC1 (centres undefined) [Tridihexethyl chloride]	1.05 (inactive)
CCCCN1CCCCC1C(=O)Nc1c(C)cccc1C (centres undefined) [Bupivacaine hydrochloride]	0.967 (inactive)
C=CCSCC1Nc2cc(Cl)c(S(N)(=O)=O)cc2S(=O)(=O)N1 (centres undefined) [Althiazide]	1.07 (inactive)
CN(C)c1nc(N(C)C)nc(N(C)C)n1 [Altretamine]	1.05 (inactive)
CC1=Nc2ccc(Cl)cc2S(=O)(=O)N1 [Diazoxide]	1.05 (inactive)
CN1C(=O)OC(C)(C)C1=O [Trimethadione]	0.975 (inactive)
CC[N+](C)(C)Cc1ccccc1Br [Bretylium tosylate]	1.02 (inactive)
Cc1c(OCC(F)(F)F)ccnc1C[S+]([O-])c1nc2ccccc2[nH]1 (centres undefined) [Lansoprazole]	0.873 (inactive)
CCOC(=O)C1=C[C@]2(CC)CCCN3CCc4c(n1c1ccccc41)[C@@H]32 [Vinpocetine]	0.845 (inactive)
